Assay outcomes: PubChem BioAssay, The Scripps Research Institute Molecular Screening Center
In the library only some 1.8% were active in any assay of this set; here they are far more common.
Fam108B inh – mouse Fam108B serine hydrolase inhibitors, primary screen, counter-screen for RBBP9 inhibitor project, biochemical, fluorescence polarization. recombinant Fam108B, FP-Rh probe fluorescence polarization. inhibition, % at 9.51 µM. actives 0.33% (n = 300,000);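 active = inhibition above the screen mean inhibition plus 3 SD, computed separately per campaign, cut at about 18% in these data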;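 note: inhibitors lower polarization as less probe binds the enzyme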
PP1 counter – PP1-alpha phosphatase inhibitors, primary screen, counter-screen for PP5 inhibitor project, biochemical, fluorescence, OMFP substrate, single point | Serine/threonine-protein phosphatase PP1-alpha catalytic subunit (Homo sapiens), P62136 | purified PP1alpha | inhibition, % at 6.7 µM | actives 0.9% (n = 320,000) | AID 2235, 2010;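 active = inhibition above the mean inhibition of all tested compounds plus 3 SD, computed separately for each screening campaign, cut at about 15% in these data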
LYPLA1 counter – LYPLA1 inhibitors, primary screen, counter-screen for PME1 inhibitor project, biochemical, fluorescence polarization, FP-Rh probe ABPP; recombinant LYPLA1; AID 2174, 2009; actives 0.16% (n = 320,000); Acyl-protein thioesterase 1 (Homo sapiens), O75608; inhibition, % at 5.9 µM;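 active = inhibition above the mean of all tested compounds plus 3 SD, set per campaign, cut at about 14% in these data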;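 note: inhibitors block serine hydrolase probe labeling of LYPLA1 so polarization falls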
Target sequence (O75608 whole entry, looked up): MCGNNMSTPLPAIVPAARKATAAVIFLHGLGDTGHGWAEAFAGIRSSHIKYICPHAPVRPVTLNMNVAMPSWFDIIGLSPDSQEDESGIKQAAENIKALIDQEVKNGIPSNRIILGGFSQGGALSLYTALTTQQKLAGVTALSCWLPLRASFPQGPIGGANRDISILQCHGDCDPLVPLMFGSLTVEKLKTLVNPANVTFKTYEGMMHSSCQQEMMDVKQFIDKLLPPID
PP5 inh – PP5 phosphatase inhibitors, primary screen, biochemical, fluorescence; Serine/threonine-protein phosphatase 5 (Homo sapiens), P53041; purified PP5c, OMFP substrate fluorescence; inhibition, % at 6.7 µM; actives 0.18% (n = 320,000);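 active = inhibition above the campaign's mean inhibition across all tested compounds plus 3 SD, cut at about 9.5% in these data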
Target sequence (P53041 whole entry, looked up): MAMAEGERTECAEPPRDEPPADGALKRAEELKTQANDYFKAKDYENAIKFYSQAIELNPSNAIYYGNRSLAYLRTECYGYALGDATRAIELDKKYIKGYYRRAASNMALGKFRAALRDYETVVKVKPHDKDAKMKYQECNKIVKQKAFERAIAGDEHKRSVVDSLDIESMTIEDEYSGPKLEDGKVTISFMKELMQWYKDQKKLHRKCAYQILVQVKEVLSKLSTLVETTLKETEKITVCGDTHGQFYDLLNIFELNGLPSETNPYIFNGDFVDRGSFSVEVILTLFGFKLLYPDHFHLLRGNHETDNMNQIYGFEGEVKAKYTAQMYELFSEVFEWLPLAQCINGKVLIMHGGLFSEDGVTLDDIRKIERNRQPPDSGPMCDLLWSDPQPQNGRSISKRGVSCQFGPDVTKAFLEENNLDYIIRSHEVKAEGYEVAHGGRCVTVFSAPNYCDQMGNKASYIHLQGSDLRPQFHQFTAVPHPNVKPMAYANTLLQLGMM
PME-1 inh – PME-1 inhibitors via competitive probe labeling, primary screen, biochemical, fluorescence polarization, FP-Rh probe, HTS; inhibition, % at 5.9 µM; Protein phosphatase methylesterase 1 (Homo sapiens), Q9Y570; recombinant PME-1; actives 0.53% (n = 320,000); AID 2130, 2009;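 active = inhibition above the campaign mean of all compounds plus 3 SD, cut at about 26% in these data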;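 note: competitive labeling of PME-1 active site by serine hydrolase directed probe; inhibitors block probe labeling so polarization falls and inhibition rises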
LYPLA2 counter – LYPLA2 inhibitors, primary screen, counter-screen for PME1 inhibitor project, biochemical, fluorescence polarization, FP-Rh probe ABPP | Acyl-protein thioesterase 2 (Homo sapiens), O95372 | recombinant LYPLA2 | inhibition, % at 5.9 µM | actives 0.38% (n = 320,000) | AID 2177, 2009;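 active = inhibition above the screen-wide mean plus 3 SD, limit set per campaign, cut at about 26% in these data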
LYPLA2 conf – LYPLA2 inhibitors, retest, confirmation, counter-screen for PME1 inhibitor project, biochemical, fluorescence polarization, FP-Rh probe ABPP; shares compounds with LYPLA2 counter; recombinant LYPLA2; inhibition, % at 5.9 µM; actives 72% (n = 1,100); AID 2232, 2010;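 active = mean inhibition across replicates above the hit cutoff set in the primary screen, cut at about 26% in these data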;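 note: blocked labeling of the enzyme by serine hydrolase FP-Rh probe lowers polarization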
LYPLA2 ABPP – LYPLA2 inhibitors in proteome, late-stage follow-up, gel-based competitive ABPP, fluorescence, assay provider | actives 30% (n = 150) | rhLYPLA2 in mouse brain proteome, gel ABPP FP-Rh | shares compounds with LYPLA2 counter | inhibition, % at 20 µM | AID 652029, 2013;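 active = inhibition of LYPLA2 enzyme probe labeling above about 50%, limit read from the data; inactive = inhibition below that limit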;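 note: loss of FP-Rh probe labeling of the LYPLA2 gel band measured as band density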
Hits are given with their value.

How did CCCNC(=O)c1ccc(N2CCC3(CC2)CC(c2ccccc2)=NO3)c([N+](=O)[O-])c1 do in these assays?
Fam108B inh: inactive; PP1 counter: inactive; LYPLA1 counter: inactive; PP5 inh: inactive; PME-1 inh: inactive; LYPLA2 counter: 28; LYPLA2 conf: inactive

How did O=C1CN(C(=O)c2cc([N+](=O)[O-])ccc2Cl)C(c2ccccc2)c2cc(F)ccc2N1 (stereo unspecified) do in these assays?
Fam108B inh: inactive; PP1 counter: inactive; LYPLA1 counter: inactive; PP5 inh: inactive; PME-1 inh: inactive; LYPLA2 counter: inactive

What do the screens show for `O=C(NCC1CCN(c2ccc(S(=O)(=O)N3CCOCC3)cc2)CC1)c1ccc(Cl)cc1`?
Fam108B inh: inactive; PP1 counter: inactive; LYPLA1 counter: inactive; PP5 inh: inactive; PME-1 inh: inactive; LYPLA2 counter: 80.7; LYPLA2 conf: 75.8; LYPLA2 ABPP: 59.0

How did CCc1cc(C(=O)N2CCCC(N3CCN(c4cccc(C(F)(F)F)c4)CC3)C2)n(C)n1 (stereo unspecified) do in these assays?
Fam108B inh: inactive; PP1 counter: inactive; LYPLA1 counter: inactive; PP5 inh: inactive; PME-1 inh: inactive; LYPLA2 counter: 81; LYPLA2 conf: 74; LYPLA2 ABPP: inactive

Results for COc1ccc(C2C(C(=O)c3ccco3)=C(O)C(=O)N2c2nnc(C)s2)cc1 (stereo unspecified) ?
Fam108B inh: inactive; PP1 counter: inactive; LYPLA1 counter: inactive; PP5 inh: inactive; PME-1 inh: inactive; LYPLA2 counter: inactive

How did Cc1ccc(N=C2NC(=O)CC(C(=O)Nc3ccc4c(c3)OCO4)S2)cc1 (stereo unspecified) do in these assays?
Fam108B inh: inactive; PP1 counter: inactive; LYPLA1 counter: inactive; PP5 inh: inactive; PME-1 inh: inactive; LYPLA2 counter: 28; LYPLA2 conf: inactive

Results for CC12CCC(=O)N1C(C(=O)Nc1cc(Cl)ccc1N1CCCC1)CS2 (stereo unspecified) ?
PP1 counter: inactive; LYPLA1 counter: inactive; PP5 inh: inactive; PME-1 inh: inactive; LYPLA2 counter: inactive

What do the screens show for `COc1cccc(NC(=O)CN2C(=O)CSc3ccc(S(=O)(=O)N4CCCCC4)cc32)c1`?
Fam108B inh: inactive; PP1 counter: inactive; LYPLA1 counter: inactive; PP5 inh: inactive; PME-1 inh: inactive; LYPLA2 counter: 40.0; LYPLA2 conf: 37.7

What do the screens show for `Cc1cc(C)cc(NC(=S)N(Cc2ccc(Cl)cc2)Cc2ccc(C(=O)O)cc2)c1`?
Fam108B inh: inactive; PP1 counter: inactive; LYPLA1 counter: inactive; PP5 inh: inactive; PME-1 inh: inactive; LYPLA2 counter: inactive

What do the screens show for `CSc1ncccc1C(=O)N1CCCC(N2CCN(c3ccccc3F)CC2)C1` (stereo unspecified)?
Fam108B inh: inactive; PP1 counter: inactive; LYPLA1 counter: inactive; PP5 inh: inactive; PME-1 inh: inactive; LYPLA2 counter: inactive

What do the screens show for `CCOC(=O)C1=C(O)C(=O)N(c2ccc(S(N)(=O)=O)cc2)C1c1ccc(Cl)cc1` (stereo unspecified)?
Fam108B inh: inactive; PP1 counter: inactive; LYPLA1 counter: inactive; PP5 inh: inactive; PME-1 inh: inactive; LYPLA2 counter: inactive

Results for COc1ccc(C2C3=C(CC(C)(C)CC3=O)Nc3c2c(=O)[nH]c(=O)n3Cc2ccccc2)cc1OC (stereo unspecified) ?
Fam108B inh: inactive; PP1 counter: inactive; LYPLA1 counter: inactive; PP5 inh: inactive; PME-1 inh: inactive; LYPLA2 counter: inactive

What do the screens show for `Cc1ccc(NC(=O)CN(C)C(=O)/C=C/c2ccc3c(c2)OCO3)cc1`?
PP1 counter: inactive; LYPLA1 counter: inactive; PP5 inh: inactive; PME-1 inh: inactive; LYPLA2 counter: inactive

What do the screens show for `CC(C)(C)c1ccc(C(=O)N2CCC(C(=O)NCc3ccncc3)CC2)cc1`?
Fam108B inh: inactive; PP1 counter: inactive; LYPLA1 counter: inactive; PP5 inh: inactive; PME-1 inh: inactive; LYPLA2 counter: 34; LYPLA2 conf: 41

How did COc1ccc(OCC(=O)Nc2cc(NC(=O)COc3ccc(OC)cc3)cc(C(=O)O)c2)cc1 do in these assays?
Fam108B inh: inactive; PP1 counter: inactive; LYPLA1 counter: inactive; PP5 inh: inactive; PME-1 inh: inactive; LYPLA2 counter: inactive

Results for COC(=O)c1c(NC(=O)CN2CCN(c3ncccn3)CC2)sc(C(N)=O)c1C ?
Fam108B inh: inactive; PP1 counter: inactive; LYPLA1 counter: inactive; PP5 inh: inactive; PME-1 inh: inactive; LYPLA2 counter: 30.6; LYPLA2 conf: inactive

How did O=C(COc1ccccc1)Nc1cc(S(=O)(=O)N2CCOCC2)ccc1N1CCCC1 do in these assays?
PP1 counter: inactive; LYPLA1 counter: inactive; PP5 inh: inactive; PME-1 inh: inactive; LYPLA2 counter: inactive

How did CSCCC1NC(=O)N(CC(=O)N2N=C(c3ccc(Cl)cc3)CC2c2ccco2)C1=O (stereo unspecified) do in these assays?
Fam108B inh: inactive; PP1 counter: inactive; LYPLA1 counter: inactive; PP5 inh: inactive; PME-1 inh: inactive; LYPLA2 counter: 41; LYPLA2 conf: 37

How did CCOC(=O)c1[nH]c(CN2CCN(c3ccc(OC)cc3)CC2)c(C(=O)OCC)c1C do in these assays?
Fam108B inh: inactive; PP1 counter: inactive; LYPLA1 counter: inactive; PP5 inh: inactive; PME-1 inh: inactive; LYPLA2 counter: 27; LYPLA2 conf: inactive

What do the screens show for `Cc1cc(C)cc(NC(=O)CN2C(=O)COc3ccc(S(=O)(=O)N4CCCC4)cc32)c1`?
Fam108B inh: inactive; PP1 counter: inactive; LYPLA1 counter: inactive; PP5 inh: inactive; PME-1 inh: inactive; LYPLA2 counter: 37.2; LYPLA2 conf: 33.4

What do the screens show for `Cc1occc1-c1nnc(SCC(=O)c2ccc(F)cc2)n1Cc1ccco1`?
Fam108B inh: inactive; PP1 counter: inactive; LYPLA1 counter: inactive; PP5 inh: inactive; PME-1 inh: inactive; LYPLA2 counter: inactive

What do the screens show for `O=C(N1CCN(Cc2ccc3c(c2)OCO3)CC1)C(Cl)(Cl)Cl`?
Fam108B inh: inactive; PP1 counter: inactive; LYPLA1 counter: inactive; PP5 inh: inactive; PME-1 inh: inactive; LYPLA2 counter: inactive

How did CC(=O)N1CCN(c2ccc(NC(=O)c3cc4ccccc4o3)cc2)CC1 do in these assays?
Fam108B inh: inactive; PP1 counter: inactive; LYPLA1 counter: inactive; PP5 inh: inactive; PME-1 inh: inactive; LYPLA2 counter: inactive
